Data on 96 molecules can be found in PubChem BioAssay AID720582 (The Scripps Research Institute Molecular Screening Center, 2013).

Each structure is given as a SMILES string. Out of some 370,000 compounds screened, about 2,300 (0.62%) were called active.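 Rule for the calls: active = inhibition above a per-campaign cutoff equal to the mean of compounds falling between control-based bounds plus 3 SD (cut at about 20% in these data); inactive = the rest.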 The entries come from a sample that favours actives as a whole.

In the assay the target is Disintegrin and metalloproteinase domain-containing protein 10 (Homo sapiens) (UniProt O14672). Nature of the assay: human ADAM10 inhibitors, primary screen, biochemical, QFRET, HTS (AID 720582).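 Note: 0% = DMSO wells while the 100% control is not disclosed.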 To be noted: recombinant ADAM10, EDANS/DABCYL FRET peptide cleavage, 3 h; at 7 µM; hits give high values.
Chain of Disintegrin and metalloproteinase domain-containing protein 10 (Homo sapiens) (O14672 214-748 limits assumed): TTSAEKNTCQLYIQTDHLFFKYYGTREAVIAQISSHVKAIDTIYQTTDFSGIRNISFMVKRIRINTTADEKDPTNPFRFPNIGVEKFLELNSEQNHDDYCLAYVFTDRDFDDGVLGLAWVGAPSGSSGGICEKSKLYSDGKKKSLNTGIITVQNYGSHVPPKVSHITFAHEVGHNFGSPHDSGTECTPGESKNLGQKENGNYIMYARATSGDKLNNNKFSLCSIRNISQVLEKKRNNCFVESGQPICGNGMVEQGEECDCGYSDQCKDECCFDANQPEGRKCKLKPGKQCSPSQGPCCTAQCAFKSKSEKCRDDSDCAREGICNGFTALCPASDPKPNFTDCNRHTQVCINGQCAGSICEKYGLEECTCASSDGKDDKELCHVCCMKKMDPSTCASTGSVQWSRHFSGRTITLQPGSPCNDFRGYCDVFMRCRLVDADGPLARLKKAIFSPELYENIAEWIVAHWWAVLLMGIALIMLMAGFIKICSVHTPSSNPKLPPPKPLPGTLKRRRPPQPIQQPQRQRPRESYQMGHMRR
For `Cc1ccc(N(CC(=O)Nc2cc(C)cc(C)c2)S(=O)(=O)c2cccc3nonc23)cc1`, the inhibition is 14.3% (inactive).

Take `O=C(CNCc1ccc(F)cc1)Nc1ccccc1-c1ccccc1`: the inhibition was 4.85% (inactive). The same measure for `COc1ccc(Cl)cc1NC(=O)COC(=O)c1ccc(Br)o1`: -6.92% (inactive); for `CN(C)S(=O)(=O)c1cccc(NC(=O)COC(=O)C2(c3ccccc3F)CCCC2)c1`: 27.6% (active); for `COc1ccc(-c2cc(-c3nnc(SCC(=O)Nc4cccc5ccccc45)n3N)[nH]n2)cc1`: -7.36% (inactive). As for `COc1cc(C(=S)NCc2ccccc2)cc(Br)c1O`, the figure is 10.6% (inactive); as for `CC1(C(=O)NCc2ccc3c(c2)OCO3)CCN1C(=O)Cc1cccc2ccccc12` (stereo unspecified), -4.08% (inactive); as for `COc1cc(/C=C2/SC(=S)N(Cc3ccccc3)C2=O)cc(OC)c1O`, 20.6% (active).

As for `O=C(CCS(=O)(=O)c1ccccc1)Nc1ccc(Cl)c(Cl)c1`, the inhibition is -2.68% (inactive). As for `CCOc1ccc(-n2c(SCC(=O)Nc3cc(C)c(NC(=O)c4ccccc4)cc3OC)nnc2-c2cccs2)cc1`, the figure is 17.4% (inactive). As for `COC(=O)C1NN=C(C(=O)c2ccc(Br)cc2)C1c1cccc(Br)c1` (stereo unspecified), the figure is 20% (active); as for `O=C(c1c[nH]c2ccccc12)N1CCC(Oc2cccnc2)CC1`, 1.42% (inactive).

With `COc1ccc(C(=O)OCCN2CCN(C3CN(Cc4cn(Cc5ccccc5F)nn4)S(=O)(=O)C3)CC2)cc1OC` (stereo unspecified), the inhibition is -2.27% (inactive).

For `O=S(=O)(c1ccc(Br)cc1)c1nc(-c2ccccc2)oc1NCc1cccnc1`, the inhibition is 4.12% (inactive). The same measure for `COc1ccccc1OCCOc1ccc(/C=C2\C(=N)N3N=C(C)SC3=NC2=O)cc1`: -72.1% (inactive); for `CCOC(=O)N1CCN(C(=O)C[C@@H]2C(=O)N(CCc3ccc(Cl)cc3)C3=CCCC[C@]32C(=O)OCC)CC1`: 1.06% (inactive); for `Cc1ccc(NC(=O)c2nc[nH]c2C(=O)N[C@@H](CCCCNC(=O)OC(C)(C)C)C(=O)OC(C)(C)C)cc1`: 22.4% (active). Consider `Cc1ccc(S(=O)(=O)N2CCC(N3CCCCCC3)CC2)cc1`, for which the inhibition is 3.62% (inactive). As for `CNC(=O)C[C@H]1C(=O)N(c2ccc(OC)cc2)C[C@@H]1Cc1ccccc1`, the figure is -1.73% (inactive). Take `O=C(NC1CCC1)c1ccc(C#CC2CC2)cn1`: the inhibition is -7.03% (inactive).

With `O=C(O)COc1ccc(/C=N/O)cc1Br`, the inhibition is 3.83% (inactive).

Regarding `CC(C)CSc1nnc(-c2cccnc2)n1Cc1ccccc1`, the inhibition is -2.15% (inactive). As for `COc1ccc(C(N)c2csc(NC(=O)Nc3cccc(C(F)(F)F)c3)n2)cc1` (stereo unspecified), the figure is 25.5% (active).

Regarding `CCC(C)(C)c1ccc(Oc2ccc(NC(=O)COC(=O)C3=COCCO3)cc2)cc1`, the inhibition was 35.7% (active). For `CC(CCN1CCC(C(O)(c2ccccc2)c2ccccc2)CC1)Oc1ccc(C(F)(F)F)cc1` (stereo unspecified), the inhibition was 5.96% (inactive). As for `Cc1ccc(Cn2cc(COC(=O)N(C)Cc3ccccc3)nn2)cc1`, the figure is -0.56% (inactive); as for `Cc1ccc(C)c(NS(=O)(=O)c2ccc(OCC(=O)NCc3cccnc3)cc2)c1`, 5.13% (inactive). Take `N#C/C(=C\c1cccnc1)C(=O)Nc1ccc(SC(F)F)cc1`: the inhibition is 9.34% (inactive). The same measure for `COc1ccc(Cl)cc1NC(=O)CN(C)C(=O)CNC(=O)C12CC3CC(CC(C3)C1)C2`: 0.24% (inactive); for `Cc1ccc(Cn2cc(CN3[C@@H](CC(C)C)COc4ccc(Cl)cc4S3(=O)=O)nn2)cc1`: 2.6% (inactive).

As for `O=C(COC(=O)CCc1nc2ccccc2c(=O)[nH]1)Nc1ccc(N2CCOCC2)cc1`, the inhibition was 0.32% (inactive). For the molecule `CCCCN1CCN(C(=O)c2ccc3c(c2)NC(=O)C(C)(C)O3)CC1`, the inhibition is 2.07% (inactive). In the case of `COc1cc(C2C(C(=O)c3ccco3)=C(O)C(=O)N2c2cc(C)on2)ccc1OCc1ccccc1` (stereo unspecified), the inhibition was -2.12% (inactive). The same measure for `COc1cc(Cl)c(S(=O)(=O)N2CCN(Cc3ccc4c(c3)OCO4)CC2)cc1Cl`: 45.9% (active); for `COC(=O)[C@]12C[C@H](CC(=O)NCc3ccccc3)C(=O)N(Cc3ccccc3)C1=C[C@H](COCc1ccccc1)O[C@@H]2C`: 6.96% (inactive); for `NC(=O)c1ccccc1N(Cc1ccccc1)S(=O)(=O)c1ccccc1`: 14.4% (inactive). The same measure for `COc1cccc(NC(=O)CN2CCN(c3nc(-c4cccc(OC)c4)cs3)CC2)c1`: 21.4% (active); for `COc1cccc(CSc2nnc(-c3cccnc3)n2Cc2ccccc2)c1`: -11.6% (inactive); for `O=C(OC12CCCN(C1)/C(=C/c1ccccc1)C2)c1ccco1` (stereo unspecified): 8.44% (inactive). As for `Cc1ccc(NC(=O)c2cc(C)nn2-c2ccccc2)c(C)c1`, the figure is 1.23% (inactive); as for `CCC(C(=O)Nc1ccc(C(C)C)cc1)c1ccccc1` (stereo unspecified), 5.96% (inactive); as for `O=C(c1ccncc1)N1CC[C@H]2[C@H](CCCN2Cc2ccc(F)cc2)C1`, -25.2% (inactive). `CC(C)(C)CN1C(=O)C(=O)NC[C@H]1Cc1cccc2ccccc12`: the inhibition was -16.5% (inactive).

In the case of `COC(CNC(=O)[C@H](Cc1ccccc1)NC1(C(=O)NC2CCCCC2)CCCCC1)OC`, the inhibition is 4.93% (inactive). The same measure for `C=CCN(C(=O)[C@@H](CCCC)[C@@H](O)c1ccc(Cl)cc1)c1ccccc1`: 11.4% (inactive). As for `C[C@H]1CN(c2ccc(Br)cc2)C(=O)[C@@H]1CC(=O)Nc1ccc(Br)cc1`, the figure is -2.69% (inactive); as for `O=C(CC1SC(=Nc2ccccc2)N(Cc2ccccn2)C1=O)Nc1cccc(Cl)c1` (stereo unspecified), 21.2% (active); as for `Cc1cc(NS(=O)(=O)c2ccc(NC(=O)CSc3nnc(-c4ccc(C(C)(C)C)cc4)n3Cc3ccco3)cc2)nc(C)n1`, 5.55% (inactive). For the molecule `COC(=O)C1CN(Cc2cn(Cc3ccc(F)cc3)nn2)CCS(=O)(=O)N1Cc1ccc(Cl)cc1` (stereo unspecified), the inhibition was 2.41% (inactive).

`C=CCn1c(N)cc(=O)nc1SCC(=O)Nc1cccc2ccccc12`: the inhibition is -27% (inactive). For `Cn1nc(C(F)(F)F)c(C(=O)Nc2cccc(C(F)(F)F)c2)c1SCc1ccc(Cl)cc1`, the inhibition was 43.5% (active). The same measure for `CC(C)CNC(=O)OCc1cn(Cc2ccc(F)cc2)nn1`: 2.74% (inactive). As for `O=C(Nc1cc(Cl)cc(Cl)c1)OCCN1CCCC12CCC(c1ccccc1)CC2` (stereo unspecified), the figure is 4.69% (inactive); as for `O=C(NCCC1=CCCCC1)C1CCN(S(=O)(=O)c2ccc(Cl)s2)CC1`, -5.18% (inactive).

For the molecule `COc1cccc(C2=CC(=O)C[C@H](c3ccc(OC)c(OC)c3)C2)c1`, the inhibition was 1.42% (inactive). With `COc1cccc(N2CCN(CC(=O)N(C)Cc3ccc(F)cc3)CC2)c1`, the inhibition is -2.14% (inactive).

As for `Nn1c(SCC(=O)N2c3ccccc3Sc3ccccc32)nnc1-c1n[nH]c2c1CCC2`, the inhibition is -5.44% (inactive). Take `CCCCOCCCNC(=O)C[C@H]1C[C@@]2(C(=O)OC)C(=C[C@H](COCc3ccccc3)O[C@@H]2C)N(Cc2cccc3ccccc23)C1=O`: the inhibition is 11.9% (inactive). Take `CCOC(=O)[C@@]12CN(C(=O)OC(C)(C)C)CC=C1N(Cc1ccc(OC)cc1)C(=O)[C@H]2CC(=O)NCc1ccc(OC)c(OC)c1`: the inhibition is 1.76% (inactive). As for `Cc1ccccc1-n1c(SCC(=O)Nc2cccc3ccccc23)nc(O)cc1=O`, the inhibition is 27% (active). Take `Cc1nc2ccc(C(=O)N3CCN(C(=O)C(C)(C)C)CC3)cc2n1C1CCCC1`: the inhibition is 1.94% (inactive).

For `O=C(CSC1=NCCS1)Nc1nc(-c2ccccc2)cs1`, the inhibition was 20.3% (active). On to `CCn1c(=O)n2n(c1=O)[C@@]1(C=C3CCCC[C@H]32)N=C(NC(=O)c2ccccc2)N(Cc2ccccc2)[C@H]1Cc1ccccc1`, for which the inhibition is 9.57% (inactive).

Take `O=S1(=O)c2ccc(N3CCN(Cc4ccccc4F)CC3)cc2Oc2ccccc2CN1Cc1cn(Cc2ccc(Cl)cc2)nn1`: the inhibition was 7.21% (inactive).

Take `COc1ccc(N2C(=O)C(CC(=O)Nc3ccccc3)N(Cc3ccc(OC)c(OC)c3)C2=O)cc1` (stereo unspecified): the inhibition is 0.53% (inactive). `CCC[C@H]1C(=O)CC[C@@]23CCCN2C(=O)CCC[C@@H]13`: the inhibition is -1.01% (inactive). The same measure for `COC(=O)[C@@]12C[C@@H](CC(=O)NCCCCc3ccccc3)C(=O)N(Cc3ccccc3)C1=CCC(C)(C)C2`: 14.6% (inactive); for `Oc1c(Cl)cc(Cl)c(Cl)c1Cc1c(O)c(Cl)cc(Cl)c1Cl`: 36.2% (active).

In the case of `COc1cc(/C=N/n2c(C)n[nH]c2=S)ccc1OCc1ccccc1`, the inhibition is 20.3% (active). The same measure for `Cc1ccc(NC(=O)COC(=O)CNC(=O)c2ccc(Cl)cc2Cl)cc1S(=O)(=O)N1CCOCC1`: 7.22% (inactive); for `CCN1C(=O)[C@H]2[C@@H](c3ccc(C)cc3)N3C(=O)N(c4cccc(Br)c4)C(=O)[C@@]3(CC)[C@H]2C1=O`: 4.57% (inactive).

Regarding `COc1ccc(-c2cc(-c3nnc(SCc4ccc([N+](=O)[O-])cc4)n3N)[nH]n2)cc1`, the inhibition is 0.29% (inactive).

Regarding `CCOC(=O)[C@]12CCCCC/C=C\1N(Cc1ccc(OC)cc1)C(=O)[C@H]2CC(=O)NCCCN1CCCC1=O`, the inhibition is -0.03% (inactive). As to `O=C(Nc1cc(F)cc(F)c1)OC1CCC12CCC(c1ccccc1)CC2` (stereo unspecified), the inhibition was 7.13% (inactive).

For the molecule `O=C(Nc1cccc(S(=O)(=O)Nc2ccc(Cl)cc2)c1)c1ccc2c(c1)OCCO2`, the inhibition is 20.5% (active). As for `CCOC(=O)C1CCN(C(=O)C(C)(C)NC(=O)Nc2ccccc2Cl)CC1`, the figure is -4.18% (inactive); as for `COc1cc(COCC(O)CN2CCN(Cc3ccc4c(c3)OCO4)CC2)cc(OC)c1OC` (stereo unspecified), -2.3% (inactive). Take `CCCNC(=O)C1CC(=O)N(c2ccc(OCc3ccccc3)cc2)C1` (stereo unspecified): the inhibition was -1.57% (inactive). The same measure for `C=CCOC/C=C/C#CCN(CC=C)Cc1ccc(OC)cc1OC`: -0.01% (inactive). The same measure for `O=C1CC[C@@]23CCCN2C(=O)CCC[C@H]3[C@H]1Cc1ccccc1`: -4.62% (inactive); for `CSc1ccccc1NC(=O)Cc1ccc(Br)cc1`: 2.92% (inactive); for `COC(=O)C1CN(CC(C)C)CCS(=O)(=O)N1Cc1ccc(C)cc1` (stereo unspecified): -14.6% (inactive). Consider `CC(C)c1ccc(S(=O)(=O)NC2CCCC2)cc1`, for which the inhibition was -3.8% (inactive). With `Cc1cccc(CCNS(=O)(=O)c2ccc(S(=O)(=O)NC3CCCC3)cc2)c1`, the inhibition was 27.1% (active). `Cc1ccc(NS(=O)(=O)c2ccc(C)c(NC(=O)COc3ccc4ccccc4c3)c2)c(C)c1`: the inhibition is 21.2% (active). As for `COC(=O)C1CN(CCc2ccccc2)CCS(=O)(=O)N1Cc1ccc(F)cc1` (stereo unspecified), the figure is -11.1% (inactive); as for `CCCCC(=O)NNC(=S)NC(=O)C(c1ccccc1)c1ccccc1`, 7.07% (inactive); as for `CN1[C@H](Cc2ccccc2)COc2cccc(N3CCSCC3)c2S1(=O)=O`, -1.57% (inactive).

For the molecule `O=C1C(=O)N(Cc2ccc(-c3ccsc3)cc2)c2ccc(OC(F)(F)F)cc21`, the inhibition is 3.17% (inactive). With `Cc1cc(C)cc(NC(=O)CSCc2cnn(-c3ccccc3)c2-n2cccc2)c1`, the inhibition is 20.7% (active). As for `Cc1sc2nc(SCC(=O)c3ccc(O)c(O)c3)n(Cc3ccco3)c(=O)c2c1C`, the figure is 15.9% (inactive).

Regarding `CC(C)Oc1cc(F)ccc1-c1cc(C(=O)Nc2cccc(Cl)c2)[nH]n1`, the inhibition is 22.1% (active). For `Cc1ccc(S(=O)(=O)c2c(COC(=O)c3cccc(Cl)c3)c(-c3ccccc3)nn2C)cc1`, the inhibition is 4.59% (inactive). The same measure for `Cc1c(C(C)c2ccccc2O)[nH]c2ccccc12` (stereo unspecified): 11.8% (inactive); for `O=C(c1ccccc1)c1ccc(-c2ccccc2C(=O)NC2CCCCN(Cc3ccc(Cl)cc3)C2=O)cc1` (stereo unspecified): 0.76% (inactive). The same measure for `CCOc1ccccc1-c1cc(C(=O)N/N=C(\C)c2cccnc2)c2ccccc2n1`: 0.58% (inactive).
